Bioassay records from PubChem BioAssay.
Most compounds without a hit are left out; they make up all but 2.2% or so of the library.
Myeloid diff MLP – myeloid differentiation induction; ER-HoxA9 myeloid progenitors, lysozyme-GFP differentiation, flow cytometry; calls only at 10 µM; actives 1% (n = 360,000);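 active = normalized GFP-positive differentiation at or above the plate's own cutoff, the solvent-only control mean plus 3 SD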;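 note: cells exposed to compound for four days before flow analysis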
CRFR2-BP antag – antagonists of CRF-binding protein/CRF-R2 receptor complex; HEK293 CRF-R2/CRF-BP, CRF-induced calcium fluorescence; inhibition, % at 11.8 µM; actives 0.59% (n = 350,000); AID 588475;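 active = inhibition of the ligand-induced calcium signal above about 50% at the single tested concentration, limit read from the data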
RTF Ca sens inh – cardiac RTF calcium desensitization. actives 0.12% (n = 340,000). IANBD-labeled cardiac RTF, Ca2+ fluorescence. inhibition, % at 7.15 µM;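 active = inhibition above the mean inhibition of all tested compounds plus 3 SD, cut at about 17% in these data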;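 note: assay run at fixed EC70 calcium of 1.6 mM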
cardiac RTF act – cardiac RTF calcium sensitization. IANBD-labeled TnC RTF fluorescence at EC20 calcium; 0% EC20 calcium, 100% full calcium. activation, % at 7.2 µM. actives 0.24% (n = 340,000). AID 493008;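 active = activation above the mean over all tested compounds plus 3 SD, cut at about 30% in these data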;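 note: rise in fluorescence read as greater calcium sensitivity of cardiac thin filaments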
CRFBP-R2 agonist – agonists of human CRF-binding protein/CRF-R2 receptor complex; HEK293 CRF-R2/CRF-BP, calcium dye fluorescence (FLIPR); percent of saturating CRF peptide response; activation, % at 13.2 µM; actives 0.46% (n = 350,000); AID 588473;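 active = activation of at least 50%, plus an integration ratio under a set limit after plate pattern correction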;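 note: plate controls were neutral control wells without compound for no effect and CRF at EC100 for full effect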
Myeloid diff – promotes myeloid progenitor differentiation; shares compounds with Myeloid diff MLP; ER-HoxA9 myeloid progenitors, GFP/Mac1 double-positive flow; calls only; actives 2% (n = 2,300); AID 651706;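 active = share of green or green-and-red cells above 9 and 9% in run 1 or 4 and 3% in run 2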
GFP autofluor – flagged as fluorescent in myeloid differentiation counter-screen; actives 7.4% (n = 2,300); shares compounds with Myeloid diff MLP; fluorescence response, % (no concentration beside the values); ER-HoxA9 myeloid progenitors, no estrogen, GFP autofluorescence flow cytometry; vehicle wells 0%, positive control 100%; AID 651707;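 active = over 5% cells positive for green fluorescent reporter, or over 2% positive for both it and APC stain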;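 note: range taken on the double positive population between DMSO and positive control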
Starred values were filed as active, the others as inactive; i = inactive; . = no result given; + = active, no number.

SMILES | Myeloid diff MLP | CRFR2-BP antag | RTF Ca sens inh | cardiac RTF act | CRFBP-R2 agonist | Myeloid diff | GFP autofluor
CCOC(=O)C1CCCN1C(=O)C1(NC(C)=O)CCCC1 (stereo not drawn) | i | 18 | -3 | -3 | -2 | . | .
COC(=O)Cn1cnc2c(nnn2-c2ccc(OC)cc2)c1=O | i | 16 | -6 | -3 | -3 | . | .
O=C(CSc1nc2ccsc2c(=O)n1NC(=O)c1ccccc1)Nc1nccs1 | + | 12 | -4 | 0 | 2 | i | 0
O=C1NC(=O)/C(=C/c2ccc(-c3cccc([N+](=O)[O-])c3)o2)S1 | i | 5 | 4 | 1 | -8 | . | .
Cc1cc(C)c(NC(=O)CSc2ccc3nnc(CCNC(=O)c4ccccc4)n3n2)c(C)c1 | i | -6 | 0 | 1 | -2 | . | .
C=CCN1C(c2ccccc2)=CS/C1=C(/C#N)c1nnc(N2CCOCC2)n1-c1ccccc1 | i | -23 | -30 | 1 | 26 | . | .
Cc1ccc(S(=O)(=O)CC(=O)c2ccccc2)cc1 | i | 9 | -5 | 0 | -6 | . | .
CCC(=Nc1ccccc1O)C1=C(O)CC(c2ccccc2)CC1=O (stereo not drawn) | i | 6 | -21 | 7 | 0 | i | 6.6*
Cc1cccn2c(CNC3CCCc4ccccc43)c(C(=O)N3CCCCC3)nc12 (stereo not drawn) | i | -28 | -10 | 0 | -11 | . | .
CCNC(=S)N/N=C/c1sc(N2CCCCC2)nc1-c1cccs1 | i | -28 | -19 | 33* | 14 | i | 0
O=C1CCCN1CCCNc1nc(NCc2ccccc2)nc2ccsc12 | i | . | . | . | . | . | .
Cc1ccc(S(=O)(=O)c2nc(S(C)(=O)=O)sc2N2CCOCC2)cc1 | i | 95* | -4 | -1 | 2 | i | 0
Cc1ccnc(N2CCCC(C(=O)Nc3nnc(C)s3)C2)n1 (stereo not drawn) | i | -24 | -1 | 2 | 1 | . | .
Cc1cc(C(F)(F)F)nc(SCC(=O)c2cccc([N+](=O)[O-])c2)n1 | i | -25 | 7 | 2 | 2 | i | 0
O=C(Nc1ccccc1Oc1ccccc1)c1cnccn1 | i | 14 | -3 | 3 | 0 | . | .
Cc1cc(C)nc(NC2=NCC(=O)N2c2ccc(F)c(Cl)c2)n1 | i | 13 | -9 | 1 | 2 | . | .
CCOC(=O)CN(c1cc([N+](=O)[O-])ccc1OC)S(C)(=O)=O | i | 29 | -1 | 0 | -4 | . | .
COc1ccc(CCNC(=O)CSc2nnc3ccccn23)cc1 | i | 14 | -13 | 4 | -1 | . | .
CN1CCc2c(sc(/N=C/c3cccs3)c2C(N)=O)C1 | i | -9 | -16 | 31* | 60* | i | 0
CCC1(CC)NC(=O)N(CC(=O)OCC(=O)Nc2cc(C)ccc2C)C1=O | + | 0 | -3 | -2 | 0 | i | 0
COc1ccc(S(=O)(=O)N2C3CCC2CC(NC(=O)C2CC2)C3)cc1 (stereo not drawn) | i | -6 | 6 | 1 | 0 | i | 0
CCCCC(=O)N/N=C/c1ccc(N2CCOCC2)c([N+](=O)[O-])c1 | i | -5 | -15 | 5 | -3 | . | .
COc1ccc(CN2C(=O)/C(=C/c3ccncc3)SC2=S)cc1 | i | 4 | 3 | -5 | -2 | . | .
COc1ccc(Br)cc1C(=O)Nc1ccc(C(=O)NCC(C)C)cc1 | i | -11 | 3 | -2 | 1 | . | .
Cc1ccc2nc(C)/c(=N\O)c(C)nc2c1 | i | -13 | -2 | -10 | -1 | . | .
CC(=O)Nc1ccc(-c2ccnc3c2CC(C(=O)Nc2cccc(Oc4ccccc4)c2)O3)cc1 (stereo not drawn) | i | . | . | . | . | . | .
NC(=O)C1CCN(c2nc(-c3cccnc3)cs2)CC1 | i | 1 | -9 | 1 | 0 | . | .
COc1ccccc1Nc1nc2c(s1)CCC2 | i | -14 | -6 | -3 | 2 | i | 0
